# TRHR ag – TRH receptor (human) agonism | P34981 | TRHR cells, calcium flux fluo-8, FDSS agonist mode | activation, % at 2 µM | 360,000 compounds, 0.18% hits | AID 493084; note: 0% is about no effect
#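 Agonist-mode FDSS calcium read (Ex 480/Em 530, 1 s cycles) in 1536-well TRHR cells with fluo-8 dye, after 10-cycle baseline and 23 nL compound addition; TRH at EC20 (10 nM final) added afterwards for the enhancer phase.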
# D1 antag – antagonists of human D1 dopamine receptor; P21728; activity change, negative = inhibition, % at 10 µM; HEK293 TREx D1 cells, calcium flux, dopamine EC80; active compounds read low; 360,000 compounds, 3.2% hits; in the data active = activity change below about -30%; note: % is set by controls: 0 for no effect and ±100 for the full control effect
# Target sequence (P21728 whole entry, looked up): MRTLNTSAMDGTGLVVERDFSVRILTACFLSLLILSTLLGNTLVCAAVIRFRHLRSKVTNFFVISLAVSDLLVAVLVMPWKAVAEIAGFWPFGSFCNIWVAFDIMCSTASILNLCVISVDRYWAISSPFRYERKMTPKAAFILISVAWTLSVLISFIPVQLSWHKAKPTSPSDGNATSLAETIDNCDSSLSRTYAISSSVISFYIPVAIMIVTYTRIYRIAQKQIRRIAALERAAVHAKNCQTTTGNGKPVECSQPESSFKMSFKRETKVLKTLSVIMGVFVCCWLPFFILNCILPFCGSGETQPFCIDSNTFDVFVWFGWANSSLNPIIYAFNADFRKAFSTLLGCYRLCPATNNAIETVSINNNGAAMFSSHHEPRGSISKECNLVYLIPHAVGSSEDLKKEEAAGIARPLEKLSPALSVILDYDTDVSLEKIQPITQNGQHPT
#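 Kinetic fluorescence of a calcium dye serves as the read-out. D1-expressing Hek293 Trex cells, induced overnight at 30 C, are exposed to compound for 180 s before an EC80 dopamine addition, then read 180 s further.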
# USP1-UAF1 inh – inhibitors of human USP1/UAF1 deubiquitinase | O94782 | recombinant USP1/UAF1, Ub-Rhodamine cleavage fluorescence | Potency, µM (series often up to 57.1 µM), for inactives: top-dose activity change, negative = inhibition, hits mostly inhibitors | 390,000 compounds, 0.23% hits | AID 743255; active = well fitted inhibition curve with a large enough effect; inconclusive = small, poorly fitted or top-dose-only effect; inactive = no such curve, though single readings can be large or run the other way; note: potency is the fitted concentration of half-maximal effect; % is set by controls: 0 for no effect and ±100 for the full control effect; nearly all actives have a fitted effect of over 60% in size
#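 Step one: compound is pinned into 1nM USP1/UAF1 in HEPES pH 7.8 buffer with TCEP. Step two: 15 min room-temperature incubation. Step three: Ub-Rho (150nM final) starts cleavage, tracked by fluorescence over six one-minute reads.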
# D1 potentiator – human D1 dopamine receptor positive modulation; P21728; HEK293 TREx D1 cells, calcium flux, dopamine EC20 potentiation; potentiation, % at 10 µM; 360,000 compounds, 0.036% hits; in the data active = potentiation above about 30%; note: 0% is about no effect
# D1 agonist – agonists of human D1 dopamine receptor; 360,000 compounds, 1% hits; activation, % at 2 µM; P21728; HEK293 T-REx D1 cells, calcium flux, agonist mode; note: 0% is about no effect
#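 Agonism was scored from calcium flux recorded over 180 s (1 read/s) after pintool compound addition, following a 10-cycle baseline. Cells were inducible force-coupled HEK293 TREx D1, plated overnight at 30 C and loaded with no-wash calcium dye.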
# TRHR enhancer – allosteric enhancers of human TRH receptor; P34981; TRHR cells, fluo-8 calcium fluorescence, EC20 TRH enhancement; enhancement, % at 2 µM; 360,000 compounds, 0.66% hits; AID 493056; in the data active = enhancement above about 30%; note: 0% is about no effect
#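 TRHR-expressing cells loaded with fluo-8 calcium dye were read kinetically (ex 480/em 530) during compound addition, then stimulated with an EC20 of TRH (10 nM final). Enhancement of the Gq-mediated intracellular calcium response was scored.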
# * marks the source's active call; other numbers are inactive results; ? = inconclusive; . = no result given. An excerpt weighted towards active compounds, which were near 4.4% of everything screened. Cut-off read from the data, not from the text of the source, unless noted: active = activation above about 30%; inactive = the rest.
SMILES,TRHR ag,D1 antag,USP1-UAF1 inh,D1 potentiator,D1 agonist,TRHR enhancer
CC(=O)Nc1ccc(C(=O)Nc2ccc3c(c2)OCO3)cc1,0,-31*,-21%,-1,3,-6
Cc1ccc(C)c(Sc2ccc(NC(=O)CCN3C(=O)NC4(CCCC4)C3=O)cc2)c1,0,-33*,-13%,5,7,3
COc1cc(-c2noc(C)c2-c2ccc(N(C)C)nc2)cc(OC)c1OC,17,-59*,-25%,0,89*,-2
COc1cc(/C=C2/SC(=S)N(CC3CCCO3)C2=O)ccc1O (configuration not stated),64*,-1,?,2,87*,8
COc1ccc(C2(C(=O)Nc3cc(C)on3)CCOCC2)cc1,1,-60*,-6%,-1,-1,5
CCN1C(=O)c2cccc3c(S(=O)(=O)NCc4ccccc4)ccc1c23,-1,-22,-8%,3,0,-4
CC1=NN(c2ccccc2)C(=O)/C1=C/N(C)C,0,-13,-18%,-1,0,-8
CC(C)(C)N=C1NC(=NC(C)(C)C)c2ccccc21,0,-41*,-12%,-2,19,2
C/C(=N\NC(=S)NCc1ccccc1)c1ccccc1,0,14,-25%,0,1,5
Cc1ccc(S(=O)(=O)CC(=O)N2CCN(c3ccc([N+](=O)[O-])cc3)CC2)cc1,.,.,-7%,.,.,.
O=C(CSc1nc2ccccc2o1)Nc1nc(-c2ccccc2)c(-c2ccccc2)s1,1,-90*,-15%,-9,0,-2
CCc1ccccc1NS(=O)(=O)c1ccc2c(c1)OCC(C(=O)N1CCCC1)O2 (configuration not stated),0,-9,-9%,-1,10,2
Cc1nc2ccc(NC(=O)c3ccc(S(=O)(=O)N(C)c4ccccc4)cc3)cc2s1,1,-35*,-15%,-4,9,0
CCc1ccc(NC(=O)c2[nH]c(C)c(C(C)=O)c2C)cc1,-1,-39*,-18%,-9,19,0
Cc1oc(-c2ccccc2Cl)nc1CS(=O)(=O)CC(=O)NCc1ccc(F)cc1,0,-18,-26%,0,4,-2
Cc1ccc(CCNS(=O)(=O)c2ccc3c(c2)CCN3C(=O)CCC(=O)O)cc1,0,-9,-23%,-1,3,3
Cc1c(C(=O)N2CCN(CCc3ccccc3)CC2)oc2ccccc12,0,-32*,-5%,-3,2,-2
Cn1cc(CN2CCC(C(O)c3cccs3)CC2)c(-c2cccc(Cl)c2)n1 (configuration not stated),-1,-18,-26%,-6,41*,27
CCS(=O)(=O)c1ncc(Cl)c(C(=O)NCc2ccccc2)n1,0,-33*,-19%,-3,1,-14
CCCCN(C)CCNC(=O)c1cc2cc3ccc(OC)cc3nc2o1,0,1,-20%,1,3,-9
O=C1[C@@H]2C(c3ccc(F)cc3)=NO[C@@H]2C(=O)N1Cc1ccccc1,0,0,-8%,-7,1,-4
COc1ccccc1C(=O)Nc1ccccc1OCc1cc(=O)n2cc(C)sc2n1,0,-3,-12%,-3,2,-7
CN1CCCC(CN2c3ccccc3Sc3ccccc32)C1 (configuration not stated),6,-23,-20%,-5,42*,2
Cc1ccc(-n2c(=O)c3c(C)c(C)sc3n(CC(=O)NCc3ccccc3)c2=O)cc1C,1,4,6%,-1,4,-5
COc1ccccc1NC(=O)c1ccccc1C(=O)Nc1ccccc1OC,0,-4,-4%,0,2,-13
SMILES,TRHR ag,D1 antag,USP1-UAF1 inh,D1 potentiator,D1 agonist,TRHR enhancer
C=CCC(=O)NC1CC(C)(C)Cc2c1cnn2-c1ccc(C)cc1 (configuration not stated),-1,-17,-16%,-9,0,-5
O=C(Nc1ccc([N+](=O)[O-])cc1)Nc1ccc(OC(F)F)c(Cl)c1,2,-49*,-16%,-17,25,-8
CCCN1CCN(c2ncnc3scc(C4COc5ccccc5O4)c23)CC1 (configuration not stated),-1,16,0%,-4,1,36*
Cn1ncc2c(NCc3cccc(Cl)c3)ncnc21,-1,-38*,-13%,-2,2,-10
O=C(COC(=O)c1ncc(Cl)c(Cl)c1Cl)NC1CCCCCC1,1,-44*,1%,-2,1,16
COC(=O)c1[nH]c2cc(OC)ccc2c1NC(=O)CCN1CCCCC1,0,0,-2%,3,1,-2
COc1ccc2occ(C(=O)c3ccccc3)c2c1,-1,-10,1%,2,1,2
CSc1cccc(NC(=O)c2cc(S(=O)(=O)N3CCc4ccccc43)cn2C)c1,0,-56*,-23%,0,9,-5
NS(=O)(=O)c1ccc(CCNC(=O)C(=O)c2cn(CC(=O)N3CCOCC3)c3ccccc23)cc1,0,-5,-27%,3,1,34*
COc1cc(N/N=C(\C)c2ccc(O)c(C)c2)nc(-c2ccccc2)n1,0,-4,-25%,4,1,34*
O=C(Nc1nnc(-c2cccs2)o1)c1cccc(Oc2ccccc2)c1,3,-16,?,-6,85*,-2
Cn1cc(-c2ccccc2C(N)=O)c(=O)c2cc(Cl)ccc21,0,-5,-16%,0,2,-5
Cc1ccc(S(=O)(=O)N2CCN(Cc3nc4ccc(C)cc4o3)CC2)c(C)c1,0,29,-24%,1,-1,0
CCc1ccccc1NC(=O)c1ccc2c(c1)nnn2C1CCCC1,0,-30*,-9%,0,5,1
Cc1cc(-c2nnc(SCc3ccccn3)o2)no1,-1,2,21%,11,6,31*
COc1ccc2c(c1)c1c(c(=O)n(-c3ccc(C)cc3)c(=O)n1CC(=O)NCc1ccc(C)cc1)n2C,0,3,?,-1,1,2
O=C1c2cccnc2-c2ncccc21,0,-2,-23%,3,1,-10
C/C(=N\Nc1ccc([N+](=O)[O-])cc1)c1cccc(N)c1,2,-15,-19%,-12,9,-8
CC(=O)N1CCCC1c1nc2ccccc2n1Cc1cccc(Cl)c1 (configuration not stated),0,-33*,-20%,6,3,0
O=C(COc1ccc(Cl)cc1Cl)NC(=S)Nc1ccc(CN2CCOCC2)cc1,0,-40*,-17%,-5,13,6
Cc1ccccc1OCC(=O)OCC(=O)c1ccc(OCc2ccccc2)cc1,0,16,-23%,-4,55*,-5
O=C(C[n+]1cccc(CNC(=O)c2ccc(OC(F)F)cc2)c1)Nc1cc(C(F)(F)F)ccc1Cl,0,-23,-18%,-11,0,-2
